{"source": "PubChem BioAssay (EPA / NIEHS)", "note": "Several values for one entry are separate records, joined by “and”; a condition that tells them apart may be missing. Equal values may be shown once. Results filed as inconclusive are left out. Activity calls are given as the source filed them. Rule for the calls: active = hit-call score of the fitted dose curve at least 0.9, where 1 is the maximum; inconclusive = response in the unintended direction; inactive = score below 0.9.", "data": [{"biological_target": "human Phosphoinositide 3-kinase alpha (PI3Ka), PIK3CA (gene 5290) (UniProt P42336)", "sequence (P42336 whole entry, looked up)": "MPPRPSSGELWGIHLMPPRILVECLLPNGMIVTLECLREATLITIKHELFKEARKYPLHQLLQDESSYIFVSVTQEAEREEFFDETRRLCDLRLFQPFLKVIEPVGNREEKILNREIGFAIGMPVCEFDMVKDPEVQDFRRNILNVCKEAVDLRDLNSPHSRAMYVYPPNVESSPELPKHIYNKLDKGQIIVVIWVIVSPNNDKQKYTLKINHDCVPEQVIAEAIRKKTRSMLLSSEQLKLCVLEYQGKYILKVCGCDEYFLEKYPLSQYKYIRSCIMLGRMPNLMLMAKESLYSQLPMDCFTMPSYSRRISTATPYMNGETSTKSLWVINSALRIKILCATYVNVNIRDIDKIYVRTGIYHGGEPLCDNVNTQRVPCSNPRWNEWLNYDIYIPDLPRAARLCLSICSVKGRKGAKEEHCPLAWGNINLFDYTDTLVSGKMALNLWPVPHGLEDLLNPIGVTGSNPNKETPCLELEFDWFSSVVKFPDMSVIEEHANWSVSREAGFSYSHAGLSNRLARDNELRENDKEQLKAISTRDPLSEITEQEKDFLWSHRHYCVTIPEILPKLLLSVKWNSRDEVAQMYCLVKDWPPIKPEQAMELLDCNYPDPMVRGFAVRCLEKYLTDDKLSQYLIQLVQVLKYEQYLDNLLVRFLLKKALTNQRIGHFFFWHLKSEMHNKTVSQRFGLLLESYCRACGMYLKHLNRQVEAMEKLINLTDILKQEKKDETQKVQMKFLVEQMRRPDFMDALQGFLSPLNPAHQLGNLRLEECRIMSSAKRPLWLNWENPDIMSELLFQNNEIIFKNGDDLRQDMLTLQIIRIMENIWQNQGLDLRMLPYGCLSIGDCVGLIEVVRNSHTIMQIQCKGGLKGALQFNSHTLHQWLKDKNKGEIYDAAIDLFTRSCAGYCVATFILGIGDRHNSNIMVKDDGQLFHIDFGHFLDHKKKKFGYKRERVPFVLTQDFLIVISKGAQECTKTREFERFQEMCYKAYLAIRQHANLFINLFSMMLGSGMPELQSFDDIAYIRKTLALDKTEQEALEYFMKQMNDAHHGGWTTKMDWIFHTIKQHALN", "assay": "NVS_ENZ_hPI3Ka: NovaScreen (NVS) Enzymatic Assay for human Phosphoinositide 3-kinase alpha (PI3Ka) (AID 2283196)", "how_it_was_run": "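Enzyme activity as fluorescence after mobility-shift separation of substrate and product, 1 h reaction, recombinant human PI3Kα; concentration-response to 50 uM max for chemicals passing a 25 uM duplicate screen.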", "values": [{"smiles": "O=C(O)C(F)(F)C(F)(F)C(F)(F)C(F)(F)C(F)(F)C(F)(F)C(F)(F)F", "AC50": "11.3 µM (active)"}, {"smiles": "CCN(CC)C(=O)SCc1ccc(Cl)cc1", "outcome": "inactive"}, {"smiles": "N#Cc1c(Cl)c(Cl)c(Cl)c(C#N)c1Cl", "AC50": "33.1 µM (active)"}, {"smiles": "CCS(=O)(=O)c1cccnc1S(=O)(=O)NC(=O)Nc1nc(OC)cc(OC)n1", "outcome": "inactive"}, {"smiles": "CC[C@H](C)[C@H]1O[C@]2(C=C[C@@H]1C)C[C@@H]1C[C@@H](C/C=C(\\C)[C@@H](O[C@H]3C[C@H](OC)[C@@H](O[C@H]4C[C@H](OC)[C@@H](O)[C@H](C)O4)[C@H](C)O3)[C@@H](C)/C=C/C=C3\\CO[C@@H]4[C@H](O)C(C)=C[C@@H](C(=O)O1)[C@]34O)O2", "note": "(tested in a mixture with another compound)", "AC50": "5.57 µM (active)"}, {"smiles": "O=S(=O)(O)C(F)(F)C(F)(F)C(F)(F)C(F)(F)C(F)(F)C(F)(F)C(F)(F)C(F)(F)F", "AC50": "6.79 µM (active) and 4.5 µM (active) and 8.3 µM (active)"}, {"smiles": "Oc1ccc(Cl)cc1Cc1ccccc1", "outcome": "inactive"}, {"smiles": "O=[N+]([O-])/N=C1\\NCCN1Cc1ccc(Cl)nc1", "outcome": "inactive"}]}]}
